Experiment [1] in a line: qHTS assay to identify small molecule agonists of the RXR signaling pathway - cell viability counter screen (AID 1159529). Also: nearly all actives have a fitted effect of over 50% in size. Also: potency is read from the fitted curve at half-maximal effect.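 As to activity change, negative = cytotoxicity: HEK 293T cells carrying an RXR-alpha UAS beta-lactamase reporter; series mostly up to about 77 µM.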 Put shortly:
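Counter screen: CellTiter-Glo luminescence. Cells: RXR-alpha-UAS-bla HEK 293T. Medium: 2% charcoal-stripped FBS. Treatment: 16 h, 37 C. Reagent incubation: 30 min, RT.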
For orientation: Quantitative high-throughput screening tests each substance at several concentrations.

A short description of experiment [2]: qHTS assay to identify small molecule antagonists of the retinoid acid receptor (RAR) signaling pathway - cell viability counter screen (AID 1159551). Also: nearly all actives have a fitted effect of over 35% in size. The method, boiled down:
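Luminescent ATP quantitation (CellTiter-Glo) gave cell viability in C3RL4 cells exposed to test chemicals for 6 h at 37 C alongside 1 uM final retinol.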

Experiment [3] can be described thus: qHTS assay to identify small molecule antagonists of the retinoic acid receptor (RAR) signaling pathway (AID 1159552; also: nearly all actives have a fitted effect of over 50% in size). Put shortly:
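Antagonism of retinol-induced RARE reporter activity was measured in C3RL4 cells. Exposure to compounds and 1 uM final retinol lasted 6 hr at 37 C, with luminescence as endpoint.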

A short description of experiment [4]: qHTS assay to identify small molecule agonists of the retinoic acid receptor (RAR) signaling pathway (AID 1159553). The method, boiled down:
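Luminescence from a RARE-driven luciferase reporter in C3RL4 cells served as the read-out, measured after 30 min with detection reagent at room temperature. Compounds in DMSO were applied for 6 hr at 37 C following overnight seeding.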

Experiment [5] is described as follows: qHTS assay to identify small molecule agonists of the constitutive androstane receptor (CAR) signaling pathway - cell viability counter screen (AID 1224836). Also: series mostly up to about 92 µM; nearly all actives have a fitted effect of over 45% in size. Put shortly: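 Double-stable HepG2 hepatoma cells (hCAR plus CYP2B6-2.2kb) are treated for 23 h at 37 C with test compounds in 15-point concentration series. PK11195 at 0.75 uM final is co-added. Cell viability is quantified by CellTiter-Fluor.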

Experiment [6] is described as follows: qHTS assay to identify small molecule antagonists of the constitutive androstane receptor (CAR) signaling pathway - cell viability counter screen (AID 1224837). Also: series mostly up to about 92 µM; nearly all actives have a fitted effect of over 45% in size. The method, boiled down: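 HepG2-CYP2B6-hCAR cells, 2500/well, 4 hr pre-incubation; compound titration, 15 conc.; CITCO 50 nM final; 23 hr, 37 C/5% CO2; CellTiter-Fluor, fluorescence intensity.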
Experiment [7] is described as follows: qHTS assay to identify small molecule antagonists of the estrogen related receptor signaling pathway with the pleiotropic PPARgamma coactivator (PGC) from Tox21 10K library - cell viability counter screen (AID 1224840; active = well fitted cell-killing curve with a large enough effect in the repeat runs, not every such curve was filed as active; also: nearly all actives have a fitted effect of over 40% in size; also: potency is read from the fitted curve at half-maximal effect). The method, boiled down:
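PGC/ERR cells, 2,000/well; 6 h pre-incubation 37 C/5% CO2; cpd in DMSO via pin tool; 17.5 h 37 C; CellTiter-Fluor, 30 min; fluorescence.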

Experiment [8] has as its target Thyrotropin receptor (Homo sapiens) (UniProt P16473). In words: qHTS assay to identify small molecule agonists of the thyroid stimulating hormone receptor (TSHR) signaling pathway (AID 1224843; calls by dose curve; also: nearly all actives have a fitted effect of over 45% in size). Put shortly: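 Steps: seed 800 TSHR-HEK293 cells per well; add test compound and hold 30 min at ambient temperature; dispense cAMP-d2 then anti-cAMP cryptate; incubate 1 h at ambient; measure fluorescence intensity.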

A short description of experiment [9]: qHTS assay to identify small molecule agonists of the estrogen related receptor signaling pathway with the pleiotropic PPARgamma coactivator (PGC) from Tox21 10K library (AID 1224842). Also: nearly all actives have a fitted effect of over 15% in size. The method, boiled down: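 PGC/ERR reporter cell line, 2,000 cells per well, incubated 6 h at 37 C before 23 nL compound in DMSO was added. After 18 h at 37 C, One-Glo luminescence read following 30 min at room temperature.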

In experiment [10] the target is Nuclear receptor subfamily 1 group I member 3 (Homo sapiens) (UniProt Q14994). In words: qHTS assay to identify small molecule antagonists of the constitutive androstane receptor (CAR) signaling pathway (AID 1224838).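 Also: HepG2 cells stably expressing hCAR with CYP2B6 luciferase reporter stimulated by CITCO; nearly all actives have a fitted effect of over 40% in size.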 Put shortly:
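HepG2-CYP2B6-hCAR cells; 4 h pre-incubation; cpd (15 conc) + CITCO 50 nM final; 24 h, 37 C/5% CO2; ONE-Glo, luminescence.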

Experiment [11] shares this target. Nature of the experiment: qHTS assay to identify small molecule agonists of the constitutive androstane receptor (CAR) signaling pathway (AID 1224839). Also: nearly all actives have a fitted effect of over 15% in size. Also: potency is read from the fitted curve at half-maximal effect.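 As to activation: HepG2 cells stably carrying human CAR and a CYP2B6 luciferase reporter; series mostly up to about 92 µM.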 Put shortly: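 Readout: firefly luciferase luminescence via ONE-Glo. System: HepG2 double-stable for hCAR and CYP2B6-2.2kb. Conditions: 15-point compound titration, PK11195 at 0.75 uM final, 24 h incubation.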

Experiment [12] in a line: qHTS assay to identify small molecule antagonists of the estrogen related receptor signaling pathway with the pleiotropic PPARgamma coactivator (PGC) from Tox21 10K library (AID 1224841; call rule not given here; also: actives are mostly falling curves and most rising ones were filed inactive; nearly all actives have a fitted effect of over 50% in size; also: potency is read from the fitted curve at half-maximal effect; as to activity, negative = inhibition: series mostly up to about 92 µM). Put shortly: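 PGC/ERR cell line, 2,000 cells/well; 6 h pre-incubation 37 C/5% CO2; compounds (DMSO) pinned in; 18 h, 37 C; One-Glo, 30 min RT; luminescence.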
A short description of experiment [13]: qHTS assay to identify small molecule antagonists of the estrogen related receptor (ERR) signaling pathway from Tox21 library - cell viability counter screen (AID 1224834). Also: nearly all actives have a fitted effect of over 30% in size. Also: potency is read from the fitted curve at half-maximal effect. Put shortly: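 Fluorescence from CellTiter-Fluor gives the viability read-out, taken 30 min after reagent addition. Before that, ERR cells seeded 6 h earlier were incubated with compounds for 17.5 h at 37 C.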

In experiment [14] the target is Luciferin 4-monooxygenase (Photinus pyralis) (UniProt P08659). In words: qHTS assay to identify small molecule inhibitors of firefly luciferase (AID 1224835). Also: series mostly up to about 120 µM; nearly all actives have a fitted effect of over 25% in size. Put shortly:
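Biochemical qHTS: compounds run as interplate titrations against purified firefly enzyme, with D-luciferin and ATP each at its KM concentration. Light output recorded by CCD imaging.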

A short description of experiment [15]: qHTS assay to identify small molecule antagonists of the estrogen related receptor (ERR) signaling pathway - cell viability counter screen (AID 1224818). Also: series mostly up to about 46 µM. Put shortly:
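Multiplexed counter screen to separate cytotoxic compounds from true ERR modulators. ERR cells received DMSO-dissolved compounds after a 6 h pre-incubation, were exposed 17.5 h at 37 C, then assayed with CellTiter-Fluor fluorescence.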

The nature of experiment [16]: qHTS assay to identify small molecule antagonists of the estrogen related receptor signaling pathway with the pleiotropic PPARgamma coactivator (PGC) cell viability counter screen (AID 1224822; also: series mostly up to about 46 µM). Put shortly: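 Cells: PGC/ERR, 2,000/well, 1536-well format. Pre-incubation 6 h, 37 C/5% CO2. Compound exposure 17.5 h, 37 C. Detection: CellTiter-Fluor, 30 min, fluorescence.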

Structures are written as SMILES. Inconclusive results are not listed. Values without a mark were called inactive. Calls of active or inactive are those of the source. Unless noted, calls follow the shape of the dose curve; as a rule, active = well fitted curve in the direction sought with a large enough effect in the repeat runs; inconclusive = weak or mixed curves; inactive = no such curve, though single readings can be large; an effect the other way counts as inactive or inconclusive.
% is scaled to controls: 0 for no effect and ±100 for the full control effect.

Chain of Luciferin 4-monooxygenase (Photinus pyralis) (P08659 whole entry, looked up): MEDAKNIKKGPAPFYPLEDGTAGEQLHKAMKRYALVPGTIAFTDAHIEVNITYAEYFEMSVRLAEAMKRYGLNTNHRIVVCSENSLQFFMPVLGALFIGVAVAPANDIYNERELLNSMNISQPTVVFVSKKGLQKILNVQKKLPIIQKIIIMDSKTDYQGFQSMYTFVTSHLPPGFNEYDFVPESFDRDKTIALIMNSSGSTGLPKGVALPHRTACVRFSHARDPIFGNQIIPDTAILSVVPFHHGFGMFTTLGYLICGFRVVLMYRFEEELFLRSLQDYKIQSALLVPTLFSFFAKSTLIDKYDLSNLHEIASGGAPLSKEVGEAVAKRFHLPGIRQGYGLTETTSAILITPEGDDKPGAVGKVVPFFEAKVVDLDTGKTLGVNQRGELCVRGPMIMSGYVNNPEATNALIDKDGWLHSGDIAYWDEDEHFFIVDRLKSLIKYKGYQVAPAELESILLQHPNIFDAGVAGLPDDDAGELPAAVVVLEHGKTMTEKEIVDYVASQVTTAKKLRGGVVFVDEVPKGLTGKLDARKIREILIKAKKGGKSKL
Chain of Nuclear receptor subfamily 1 group I member 3 (Homo sapiens) (Q14994 whole entry, looked up): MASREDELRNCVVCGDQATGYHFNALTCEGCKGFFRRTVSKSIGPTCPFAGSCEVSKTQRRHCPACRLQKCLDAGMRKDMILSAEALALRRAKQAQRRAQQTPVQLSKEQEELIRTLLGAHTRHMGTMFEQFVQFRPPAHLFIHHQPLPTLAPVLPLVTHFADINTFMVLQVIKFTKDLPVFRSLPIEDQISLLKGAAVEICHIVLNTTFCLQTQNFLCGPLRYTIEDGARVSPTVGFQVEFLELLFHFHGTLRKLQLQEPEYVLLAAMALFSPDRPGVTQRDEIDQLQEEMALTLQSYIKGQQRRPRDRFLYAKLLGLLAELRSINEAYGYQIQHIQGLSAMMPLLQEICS
Chain of Thyrotropin receptor (Homo sapiens) (P16473 whole entry, looked up): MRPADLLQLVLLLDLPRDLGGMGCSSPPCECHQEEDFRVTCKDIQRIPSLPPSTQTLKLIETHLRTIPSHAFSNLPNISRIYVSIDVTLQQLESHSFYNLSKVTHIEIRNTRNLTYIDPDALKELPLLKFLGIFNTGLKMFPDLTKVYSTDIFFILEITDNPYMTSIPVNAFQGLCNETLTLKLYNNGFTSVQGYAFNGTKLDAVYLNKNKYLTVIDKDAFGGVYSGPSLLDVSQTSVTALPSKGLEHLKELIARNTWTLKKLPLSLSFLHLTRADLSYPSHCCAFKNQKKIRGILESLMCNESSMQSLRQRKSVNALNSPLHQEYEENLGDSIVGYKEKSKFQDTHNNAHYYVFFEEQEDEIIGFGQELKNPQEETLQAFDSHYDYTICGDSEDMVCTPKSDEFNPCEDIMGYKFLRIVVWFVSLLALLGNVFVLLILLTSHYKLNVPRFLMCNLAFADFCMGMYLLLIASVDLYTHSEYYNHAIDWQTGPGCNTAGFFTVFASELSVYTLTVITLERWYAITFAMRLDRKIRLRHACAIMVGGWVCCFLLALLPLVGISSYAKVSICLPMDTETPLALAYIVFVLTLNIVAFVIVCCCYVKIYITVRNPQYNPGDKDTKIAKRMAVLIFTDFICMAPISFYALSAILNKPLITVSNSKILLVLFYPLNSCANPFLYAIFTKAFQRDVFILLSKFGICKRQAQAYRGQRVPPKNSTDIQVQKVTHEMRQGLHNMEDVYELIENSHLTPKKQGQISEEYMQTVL

With `Cc1cc(C(=O)O)ccc1[N+](=O)[O-]`, the Potency entry in experiment [1], in experiment [2], in experiment [3], in [4], in [5] and in experiment [6] was “inactive” each time. In addition, the Potency result in experiment [7] and in [8] was “inactive” each time.

As for `CCCCCCCCCCCCCCCCCCOS(=O)(=O)O`, the Potency in [1] was 43.6 µM (active). The Potency entry in experiment [2], in experiment [3], in [4], in experiment [5], in experiment [6] and in [9] was “inactive” each time.

As for `CCCCCCOC(=O)NC(=N)c1ccc(NCc2nc3cc(C(=O)N(CCC(=O)OCC)c4ccccn4)ccc3n2C)cc1`, the Potency in experiment [1] was 10.7 µM (active); in experiment [7], 29.8 µM (active); in experiment [12], 16.8 µM (active). For the same molecule, the Potency result in experiment [2], in experiment [3], in [4], in experiment [5], in experiment [6] and in experiment [10] was “inactive” each time. Besides, the Potency entry in [11], in experiment [9] and in experiment [8] was “inactive” in each case.

Take `CC(=O)NO`: the Potency entry in experiment [1], in experiment [2], in [4], in experiment [13], in experiment [5] and in experiment [10] was “inactive” each time. Besides, the Potency result in experiment [7] and in experiment [8] was “inactive” in each case.

For the molecule `O=C(O)c1ccc(-n2nc(-c3ccccc3O)nc2-c2ccccc2O)cc1`, the Potency result in experiment [1], in [2], in experiment [3], in experiment [14], in experiment [5] and in [6] was “inactive” throughout. The Potency result in experiment [11], in experiment [7] and in experiment [9] was “inactive” each time. In addition, the Potency in experiment [13] is 23.7 µM (active); in experiment [12] it was 10.6 µM (active).

On to `Cc1cc(N)c2cc(NC(=O)Nc3ccc4nc(C)cc(N)c4c3)ccc2n1`, for which the Potency result in [1], in experiment [2], in experiment [3], in experiment [4], in experiment [6] and in [10] was “inactive” each time. Further, the Potency entry in experiment [11] and in experiment [7] was “inactive” each time.

Regarding `Nc1c(CC(=O)O)cccc1C(=O)c1ccc(Br)cc1`, the Potency result in experiment [1], in experiment [2], in experiment [4], in [13], in experiment [14] and in experiment [5] was “inactive” in each case. Further, the Potency result in experiment [6], in experiment [7] and in [8] was “inactive” in each case.

Consider `C[N+]1(C)CCC(OC(=O)C(O)(c2ccccc2)C2CCCC2)C1` (stereo not given), for which the Potency result in experiment [1], in [2], in experiment [4], in [13], in experiment [14] and in [5] was “inactive” each time. Also, the Potency entry in experiment [10], in experiment [11], in [7] and in experiment [8] was “inactive” each time.

Consider `CCC(C)c1cc(C(C)(C)C)c(O)c(C(C)(C)C)c1` (stereo not given), for which the Potency result in [1], in [2], in experiment [4], in experiment [13], in experiment [14] and in experiment [5] was “inactive” each time. For the same molecule, the Potency result in experiment [6], in experiment [7] and in experiment [8] was “inactive” each time.

As to `C=C1C(=C/C=C2\CCC[C@]3(C)[C@@H]([C@H](C)/C=C/[C@@H](O)C4CC4)CC[C@@H]23)C[C@@H](O)C[C@@H]1O`, the Potency was 23.9 µM (active) in [1], 29.8 µM (active) in experiment [13] and 29.8 µM (active) in [12]. Also, the Potency result in experiment [2], in [3], in experiment [14], in experiment [5], in [6] and in experiment [9] was “inactive” each time.

In the case of `COc1ccc(C(=O)c2ccc(OC)cc2O)c(O)c1`, the Potency entry in experiment [1], in experiment [2], in experiment [3], in experiment [5], in experiment [6] and in experiment [7] was “inactive” in each case. In addition, the Potency result in experiment [12] and in experiment [8] was “inactive” throughout. The Potency in experiment [11] is 9.76 µM (active).

With `Brc1c2ccccc2c(Br)c2ccccc12`, the results for the activity change, negative = cytotoxicity in experiment [1], in [2] and in [6] were 0.822% [at 6.97 µM], 11.4% [at 8.39 µM] and 6.42% [at 8.39 µM], respectively. The figures for the activation in experiment [4], in experiment [11] and in experiment [8] were -1.37% [at 8.36 µM], 11.6% [at 8.39 µM] and -2.14% [at 8.39 µM], respectively. Also, the results for the viability change, negative = cytotoxic in [13], in experiment [5] and in [7] were -0.56% [at 8.39 µM], 3.16% [at 8.39 µM] and 6.16% [at 8.39 µM], respectively. The activity change, negative = inhibition in experiment [14] is 2.43% [at 10.5 µM]. In addition, the activity, negative = inhibition in experiment [10] was 22.1% [at 8.39 µM]; in [12], 52.5% [at 8.39 µM].

In the case of `CCn1cc(C(=O)O)c(=O)c2cnc(N3CCNCC3)nc21`, the Potency entry in experiment [1], in experiment [2], in experiment [3], in experiment [13], in [14] and in experiment [5] was “inactive” each time. Moreover, the Potency result in experiment [6], in experiment [10], in experiment [11], in experiment [7], in [12] and in [9] was “inactive” in each case.

As for `C#CCN(C)CCCOc1ccc(Cl)cc1Cl`, the Potency entry in experiment [1], in experiment [2], in experiment [3], in [13], in experiment [5] and in [6] was “inactive” throughout. Further, the Potency entry in [10] and in experiment [7] was “inactive” in each case. For the same molecule, the molecule was classed as inactive in experiment [15] and in experiment [16]. Moreover, the Potency in experiment [11] is 26.6 µM (active).

Consider `O=C(c1ccc(F)cc1)C1CCN(CCn2c(=S)[nH]c3ccccc3c2=O)CC1`, for which the Potency entry in experiment [1], in [2], in experiment [3], in experiment [14], in [5] and in experiment [6] was “inactive” throughout. The Potency entry in experiment [10], in [11] and in experiment [8] was “inactive” each time. In addition, the Potency in [13] was 29.8 µM (active); in experiment [12] it was 26.6 µM (active).

As for `Brc1c2ccccc2cc2ccccc12`, the Potency in experiment [1] was 35 µM (active); in [11], 55 µM (active). Also, the Potency result in experiment [2], in [4], in [13], in [5], in experiment [6] and in experiment [10] was “inactive” throughout. The Potency result in experiment [7] and in experiment [8] was “inactive” throughout.

On to `O=C(Nc1ccc(S(=O)(=O)N2CCOCC2)cc1)c1cc(Cl)ccc1NS(=O)(=O)c1ccc(Cl)s1`, for which the Potency result in [1], in experiment [2], in experiment [4], in experiment [13], in experiment [6] and in experiment [7] was “inactive” in each case. The Potency result in experiment [12], in [9] and in experiment [8] was “inactive” in each case.
